Measured values from PubChem BioAssay AID493169 (National Center for Advancing Translational Sciences (NCATS), 2011).
Records with an inconclusive call do not appear. Unmarked numbers belong to inactive results. Activity calls are given as the source filed them. Calls follow the shape of the dose curve; as a rule, active = well fitted inhibition curve with a large enough effect; inconclusive = small, poorly fitted or top-dose-only effect; inactive = flat fitted curve, though single readings scatter.

Assay: CHOP2 Reporter Counterscreen Assay for Inhibitors of Ubiquitin-specific Protease USP2a;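 also: activated enterokinase alone at 50 pM in a cell-free format rather than USP2a or CHOP2; nearly all actives have a fitted effect of over 55% in size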
Settings: purified enterokinase, fluorogenic substrate, 485/531 nm; series mostly up to 38.3 µM; activity change, negative = inhibition: at the top concentration
Text: NIH Molecular Libraries Probe Centers Network [MLPCN] NIH Chemical Genomics Center [NCGC] MLPCN Grant: XO1-MH079852-01 PI Name: Nicholson, Ben. Progenra Inc, Malvern, PA NCGC Assay Overview: Homeostasis of cellular proteins is maintained through a combination of synthesis and degradation. The pathway that accounts for the majority of protein degradation is the ubiquitin-proteasomal pathway. Ubiquitin (Ub) is highly conserved in all cells and the generation of a multi-Ub chain typically targets proteins for degradation by the proteasome. However, ubiquitination is highly reversible and dynamic. Deubiquitination, the reverse process, is catalyzed through the action of enzymes referred to as isopeptidases or deubiquitinating enzymes (DUBs). This group of enzymes is collectively responsible for maintaining adequate pools of free ubiquitin and regulating the ubiquitination status of cellular proteins. The class of DUBs referred to as the ubiquitin-specific proteases (USP) family functions endoproteolytically to cleave Ub chains from a wide range of protein substrates. USP2a deubiquitinates fatty acid synthase (FASN) which has recently been identified as an emerging oncology target. To identify inhibitors of USP2a a cell-free assay was employed. This assay is a counterscreen against the reporter enzyme used to measure USP2a activity in the primary qHTS assay. The reporter enzyme is a protease (enterokinase, EK; EC 3.4.21.9), which is activated when a Ub sequence is cleaved by USP2a. The counterscreen assay is performed in the same buffer and conditions as the primary USP2a coupled assay but uses fully activated EK alone. The assay gives a fluorescent read-out at excitation/emission wavelengths of 485/531. The assay was provided by Progenra, Inc. and has been licensed for sale by LifeSensors, Inc.
NCGC Assay Protocol: The assay buffer, prepared fresh at the day of the assay, contains 20mM Tris-HCl pH 8.0, 2mM CaCl2, 2mM beta-Mercaptoethanol, 0.05% CHAPS. 3uL of 100 pM EK (50 pM final) was dispensed into a medium-binding black solid Kalypsys 1,536 well plate using the Kalypsys dispenser. The assay plate was then pinned with 23nL compounds in DMSO with the Kalypsys pintool in columns 5-48 (0.3% final DMSO concentration). The negative control was buffer/DMSO only in column 3. The assay plate is incubated at RT for 30min. Subsequently, 3uL of reporter substrate (25nM final) were dispensed into the plate using the Kalypsys dispenser. Plates were read after 10 min at RT on a ViewLux (Perkin Elmer) plate reader using the following wavelengths: Ex 485nm /Em 531nm. Data were normalized to the AC100 inhibition (buffer alone). Concentration-response curves were fitted to the normalized data and the concentration-response curves were then classified based on curve quality (r2), response magnitude and degree of measured activity. The time zero reading was used to flag fluorescence artifacts.
% is scaled to controls: 0 for no effect and ±100 for the full control effect; potency is read from the fitted curve at half-maximal effect.

Compound | activity change, negative = inhibition [%] | Potency
O=C(c1ccccc1)N1CCN(C(=O)N2CCCCC2)CC1 | 2.79 | 
COc1ccc2cc(CN(C(=O)Nc3ccccc3)C3CCCC3)c(=O)[nH]c2c1 | -1.45 | 
C=CCSC1=N/C(=C\C=C\c2ccco2)C(=O)S1 |  | 7.94 µM (active)
CCOc1ccc(NC(=O)CSc2nnc(Cn3c(=O)sc4ccccc43)n2C)cc1 | 3.46 | 
N#Cc1c(SCC(=O)Nc2nc3ccccc3s2)sc2c(O)cc(=O)[nH]c12 |  | 10 µM (active)
Nc1ccccc1S(=O)(=O)NC1=NCCCCC1 | 3.72 | 
O=C(COc1ccccc1)NCc1nnc(SCC(=O)Nc2nccs2)n1-c1ccccc1 | -1.22 | 
CCc1cc(C(=O)N=Nc2c(O)[nH]c3ccc([N+](=O)[O-])cc23)c2ccccc2n1 |  | 8.91 µM (active)
CC(C)C(=O)Nc1ccc(C(=O)N2CCCCCC2)cc1 | -0.838 | 
N#Cc1c(Nc2ccc(Cl)cc2)s[nH]c1=O | -3.6 | 
CC[n+]1c(/C=C/N(C)c2ccccc2)n(-c2ccccc2)c2ccc(-c3nc4ccccc4s3)cc21 |  | 10 µM (active)
O=C(CN1CCC(O)CC1)N1c2ccccc2C=Cc2ccccc21 | 4.57 | 
COc1ccc(OCC(=O)Nc2ccccc2OC)cc1 | 9.5 | 
O=C(Nc1cccc(C(F)(F)F)c1)/C(=C\c1ccco1)NC(=O)c1cccs1 | 7.95 | 
Cc1ccc(C)n1NC(=O)c1ccccc1O | -12.6 | 
Cc1ccc(/C(N)=N/OC(=O)Oc2ccccc2)cc1 | -0.304 | 
Cc1ccc2[nH]c3c(c2c1)CN(C(=O)CN1CCSCC1)CC3 | 13.7 | 
CCC(CO)Nc1nc(CN2CCCCC2)nc2scc(-c3ccccc3)c12 (stereo not given) | 0.692 | 
C[C@@H]1CC[C@]2(C(=O)O)CC[C@]3(C)C(=CCC4[C@]56CC[C@@](O)(OC5)C(C)(C)C6CC[C@]43C)C2[C@H]1C (stereo not given in full) | -24.5 | 
O=S(=O)(c1ccccc1)N(CC1CO1)c1cc(Cl)ccc1Cl (stereo not given) | 2.84 | 

Compound | activity change, negative = inhibition [%] | Potency
CCOc1ccccc1N(CC(=O)NC(C)(C)C)C(=O)c1ccc(CN2CCOCC2)o1 | -0.122 | 
CCC(=O)Nc1c2c(nn1-c1ccc(F)cc1)CS(=O)C2 (stereo not given) | 3.27 | 
CCOC(=O)N1CCN(CC(=O)n2c(C)c(C)c3ccccc32)CC1 | -16.2 | 
COc1ccc(NC(=O)CN(Cc2ccccc2)S(C)(=O)=O)cc1 | 3.37 | 
CC1(C)CC(=O)C2=C(C1)Oc1ncn(CCCO)c(=N)c1C2c1ccccc1 (stereo not given) | -1.64 | 
O=C1N=c2ccccc2=C1c1sc(Nc2ccc(O)cc2)nc1O |  | 8.91 µM (active)
CCCOC(=O)CCCCC1SCC(NC(=O)OC)C1NC(=O)OC (stereo not given) | 15.4 | 
COc1cc(-c2nc(-c3ccc4c(c3)-c3ccccc3S4(=O)=O)c(-c3ccccc3)[nH]2)cc(OC)c1O | 0.409 | 
Cc1cccc(N=C2NC(=O)/C(=C/C=C/c3ccco3)S2)c1 |  | 10 µM (active)
CC(C)n1c(/C=C/[C@H](O)C[C@H](O)CC(=O)O)c(-c2ccc(F)cc2)c2ccccc21 | 5.52 | 
O=C(NCc1ccccc1)C1CCC1 | 1.5 | 
O=C1Nc2ccc(S(=O)(=O)N3CCCCCC3)c3cccc1c23 | -0.53 | 
O=C1NC[C@@H](c2ccccc2)OC(=O)[C@@H](Cc2ccc(F)cc2)CC/C=C/C[C@@H]1CC(=O)N(CCO)Cc1ccccc1 | -2.43 | 
O/N=C/c1ccccc1OCc1ccccc1F | 0.904 | 
Cc1ccc(O)c(CC(C)C)n1 | 2.61 | 
O=C1c2ccccc2C(=O)N1CCCCn1c(=O)oc2ccccc21 | 0.299 | 
COc1ccccc1C(=O)n1nc(-c2cccnc2)nc1NCc1ccccc1 |  | 1 µM (active)
CCCCCCCCCCOC(=O)Cn1c(COc2ccccc2C)[n+](C)c2ccccc21 |  | 5.62 µM (active)
CN1CCN(CCCCOc2ccc(F)cc2)CC1 | 0.243 | 
C#CCOCCOCCOCCNc1nc(N2CCN(C(=O)CCCCCCCCCCNC(=O)[C@@H](CCC(=O)O)n3cc(CCCCCN)nn3)CC2)nc(N2CCN(C(=O)CCCCCCCCCCNC(=O)[C@H](CCCCN)n3cc(C[C@@H](C)CC)nn3)CC2)n1 |  | 5.62 µM (active)
